Bioassay records: PubChem BioAssay, Johns Hopkins Ion Channel Center
KCNQ2 block: blocks the rat KCNQ2 potassium channel | O88943 | CHO-K1 KCNQ2, FluxOR thallium flux, 20 min; stronger effect = lower value | B-score at 10 µM | 310,000 compounds, 1.1% hits | AID 2156;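 active means fluorescence ratio B-score at most minus 3 library SDs, with starting brightness B-score within 2 library SDs, cut at about -5.5 in these data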
KCNQ2 pot: enhances the rat KCNQ2 potassium channel; O88943; CHO-K1 KCNQ2, FluxOR thallium flux fluorescence; stronger effect = higher value; B-score at 10 µM; 310,000 compounds, 0.54% hits;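 active means fluorescence ratio B-score at least 3 SD of library B-scores, with initial fluorescence B-score within 3 of them, cut at about 5.3 in these data; same plate scores as AID 2156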;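 further: B-score of peak minus minimum over baseline fluorescence ratio after K+ and Tl+ stimulus; positive B-score means potentiation of KCNQ2 with more thallium influx and brighter signal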
Kir21 conf inh: confirmation of mouse Kir2.1 potassium channel inhibitors | AID 2032 | Kir2.1-expressing cells, FluxOR thallium flux fluorescence; stronger effect = lower value | shares compounds with KCNQ2 pot | Tl flux remaining, % of negative control (stronger effect = lower value), % at 10 µM | 2,300 compounds, 41% hits;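 active means Primary-screen hit whose thallium flux fell at least 3 control SD below untreated wells in both duplicates, with normal baseline fluorescence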
HEK293 Tl flux: counter-screen for Kir2.1 inhibitors: effect in parental HEK293 cells | shares compounds with KCNQ2 pot | FluxOR thallium flux fluorescence; 0% = unstimulated blank wells | FluxOR signal as % of negative control (100 = no effect), % at 10 µM | 2,300 compounds, 19% hits;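 active means dye signal at least 3 control SD above or below untreated wells in both duplicates, raw fluorescence within 3, either direction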;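 further: percent is based on the flux ratio of peak minus minimum fluorescence over baseline F0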
CHO-K1 ctr: alters thallium flux in parental CHO-K1 cells, KCNQ2 counter-screen | 1,200 compounds, 43% hits | shares compounds with KCNQ2 pot | FluxOR thallium flux fluorescence; zero = vehicle mean+3SD, 100% = vehicle-minus-blank window | activity increase over 3SD of controls, % at 10 µM;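 active means signal rise of at least 3 SD above the untreated control mean, in both duplicate wells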;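 further: counter screen of KCNQ2 potentiator hits so any rise reflects channel-independent effects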
KCNQ1 pot spec: human KCNQ1 counter-target activity of KCNQ2 potentiators; shares compounds with KCNQ2 pot; CHO KCNQ1 stable, FluxOR thallium flux fluorescence; beyond 3SD, as % of vehicle-control signal; activation over 3SD threshold, % at 10 µM; 1,200 compounds, 28% hits;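 active means fluorescence ratio rise of at least 3 SD of vehicle wells above their mean, in both replicate wells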
KCNQ2 pot confirm: rat KCNQ2 channel potentiator confirmation. 1,200 compounds, 68% hits. AID 2287. potentiation, less the hit threshold, % at 10 µM. CHO-KCNQ2 cells, FluxOR thallium flux fluorescence. shares compounds with KCNQ2 pot;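 active means fluorescence ratio rising 3 SD or more over the vehicle control mean in both replicates, plus primary screen hit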;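 further: peak minus minimum thallium fluorescence divided by baseline after K/Tl stimulus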
Kir2-1 sel: tests whether KCNQ2 potentiators also affect mouse Kir2.1; shares compounds with KCNQ2 pot; AID 2345; HEK293 Kir2.1, FluxOR thallium flux fluorescence; activity over 3SD threshold, % at 10 µM; 1,200 compounds, 2% hits;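 active means fluorescence ratio rise of at least 3 SD above the vehicle-control mean, seen in both replicates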
KCNQ2 W236L MoA: potentiates the retigabine-insensitive rat KCNQ2 W236L mutant channel; shares compounds with KCNQ2 pot; CHO KCNQ2-W236L, automated patch clamp current; current increase over 3SD of negative controls (%), stronger effect = higher value, % at 25 µM; 940 compounds, 10% hits; AID 2558;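 active means current increase at least 3 SD of the untreated controls above them in both duplicate recordings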
Hits are given with their value; i = inactive; nt = no result given. Rows were chosen to be rich in hits. Some 1.6% of all compounds tested hit in one or more screens of this group.

SMILES	KCNQ2 block	KCNQ2 pot	Kir21 conf inh	HEK293 Tl flux	others
COCCn1c(Cc2ccccc2)nnc1SCC(=O)NC1CC1	i	nt	nt	nt
CCN1CCSc2ccc(C(=O)NCc3ccccc3C)cc21	i	nt	nt	nt
CN(C)C(CNC(=O)CCc1nc2cc(Cl)ccc2n(Cc2ccccc2)c1=O)c1ccccc1 (configuration not stated)	i	nt	74.5%	i
CCn1c(CNc2ccc(Cl)cc2)nnc1SCc1ccccc1	i	nt	63%	i
Cc1ccc(Cl)cc1NC(=O)C1C2CCC(O2)C1C(=O)O (configuration not stated)	i	nt	nt	nt
CC(C)(C)c1cc(-c2n[nH]c(=S)n2-c2ccccc2F)n[nH]1	i	5.3	i	154%	CHO-K1 ctr=i;KCNQ1 pot spec=i;KCNQ2 pot confirm=44;Kir2-1 sel=i;KCNQ2 W236L MoA=20%
Fc1ccccc1-c1nc2nc3ccccc3nc2n1CC1CCCO1 (configuration not stated)	i	i	nt	nt
O=Cc1ccc(OC(=O)Cc2ccc(F)cc2)cc1	i	nt	nt	nt
COc1cccc(N2CCN(S(=O)(=O)c3ccc(-c4cnc(C5CC5)o4)cc3)CC2)c1	i	i	nt	nt
COc1cc(C(=O)NCc2ccc3c(c2)OCO3)c([N+](=O)[O-])cc1OC	i	nt	nt	nt
C=CCOC(=O)/C(=C\c1ccccc1)NC(=O)c1ccc(C)cc1	i	nt	nt	nt
COc1ccccc1NC(=O)CC12CC3CC(CC(Br)(C3)C1)C2	i	6.7	i	i	CHO-K1 ctr=i;KCNQ1 pot spec=41;KCNQ2 pot confirm=23;Kir2-1 sel=i;KCNQ2 W236L MoA=i
COC(=O)CCSc1nc(N2CCOCC2)c2c(c1C#N)CC(C)(C)OC2	i	i	nt	nt
CCOC(=O)N1CCN(C(=O)c2cccc(N3C(=O)NC4CC3(C)Oc3ccccc34)c2)CC1 (configuration not stated)	i	i	nt	nt
O=C(Nc1cccc(-c2cccc(Cl)c2)c1)C1CCN(Cc2ccc(CO)o2)CC1	i	nt	63%	i
Cc1nc2ccc(NC(=O)c3cncc(Br)c3)cc2s1	i	i	nt	nt
O=C(Nc1nnc(-c2ccc3c(c2)CCCC3)o1)c1ccc(Cl)cc1Cl	i	8.9	i	255%	CHO-K1 ctr=i;KCNQ1 pot spec=69;KCNQ2 pot confirm=15;Kir2-1 sel=i;KCNQ2 W236L MoA=i
C/C(N)=C(/C#N)C(=O)CSc1nc2ccccc2c(=O)n1Cc1ccc(F)cc1	i	5.49	i	167.0%	CHO-K1 ctr=i;KCNQ1 pot spec=16.2;KCNQ2 pot confirm=3.4;Kir2-1 sel=i;KCNQ2 W236L MoA=i
CCN(CC)CC(O)CN(c1ccccc1)S(=O)(=O)c1ccc2ccccc2c1 (configuration not stated)	i	i	nt	nt
O=C(N=C1SC2CS(=O)(=O)CC2N1Cc1ccc(Cl)cc1)C1CC1 (configuration not stated)	i	nt	nt	nt
CN1C(=O)c2ccc(C(=O)Nc3ccccc3O)cc2C1=O	i	nt	nt	nt
COc1ccc(CCNC(=O)Cn2cc(C(F)(F)F)cc(Cl)c2=O)cc1OC	i	nt	nt	nt
Cc1c(NC(=O)c2ccc(N(Cc3ccccc3)S(C)(=O)=O)cc2)c(=O)n(-c2ccccc2)n1C	i	i	nt	nt
COc1ccccc1CNC(=O)Cc1c[nH]c2ccccc12	i	nt	nt	nt
COc1ccc(-c2cc(-c3ccccc3)nc(Cl)n2)cc1OC	i	nt	nt	nt
O=C(NCCc1ccc(Cl)cc1)C1(c2ccccc2)CC1	i	nt	34%	i
O=C(Nc1ccccc1F)C1CC1c1ccccc1 (configuration not stated)	i	i	nt	nt
COc1ccc(NC(=O)Cc2coc3cc(C)ccc23)cn1	i	nt	nt	nt
Cc1ccc(C)c(C(=O)C(C)Sc2nc3nn(-c4ccccc4)c(=O)c-3c3n2CCCCC3)c1 (configuration not stated)	i	nt	nt	nt
